This note sets out measurements from the supplement of paper PMC12067093, “Discovery and optimisation of a covalent ligand for TRIM25 and its application to targeted protein ubiquitination” (Chemical Science, 2025).

Compound in this experiment: Cc1cc(ccc1-c1ccccc1)C(=O)N1CCCN(CC1)C(=O)CCl [compound 10]
In words: probe-labelled cysteine peptide fold change vs DMSO (competition) (log2 fold change); higher = less target engagement (more negative = stronger competition). Particulars: THP-1, incubation time: 4 h.

About 21,000 targets were measured; listed, in parts, are those with the largest changes and a random draw of the rest.
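Further: competitive profiling in live THP-1 cells: cysteine peptides tagged with an iodoacetamide desthiobiotin (IA-DTB) probe, intensity after compound treatment relative to DMSO-treated cells.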

Sequence of UniProt Q15398 (Q15398 whole entry, looked up): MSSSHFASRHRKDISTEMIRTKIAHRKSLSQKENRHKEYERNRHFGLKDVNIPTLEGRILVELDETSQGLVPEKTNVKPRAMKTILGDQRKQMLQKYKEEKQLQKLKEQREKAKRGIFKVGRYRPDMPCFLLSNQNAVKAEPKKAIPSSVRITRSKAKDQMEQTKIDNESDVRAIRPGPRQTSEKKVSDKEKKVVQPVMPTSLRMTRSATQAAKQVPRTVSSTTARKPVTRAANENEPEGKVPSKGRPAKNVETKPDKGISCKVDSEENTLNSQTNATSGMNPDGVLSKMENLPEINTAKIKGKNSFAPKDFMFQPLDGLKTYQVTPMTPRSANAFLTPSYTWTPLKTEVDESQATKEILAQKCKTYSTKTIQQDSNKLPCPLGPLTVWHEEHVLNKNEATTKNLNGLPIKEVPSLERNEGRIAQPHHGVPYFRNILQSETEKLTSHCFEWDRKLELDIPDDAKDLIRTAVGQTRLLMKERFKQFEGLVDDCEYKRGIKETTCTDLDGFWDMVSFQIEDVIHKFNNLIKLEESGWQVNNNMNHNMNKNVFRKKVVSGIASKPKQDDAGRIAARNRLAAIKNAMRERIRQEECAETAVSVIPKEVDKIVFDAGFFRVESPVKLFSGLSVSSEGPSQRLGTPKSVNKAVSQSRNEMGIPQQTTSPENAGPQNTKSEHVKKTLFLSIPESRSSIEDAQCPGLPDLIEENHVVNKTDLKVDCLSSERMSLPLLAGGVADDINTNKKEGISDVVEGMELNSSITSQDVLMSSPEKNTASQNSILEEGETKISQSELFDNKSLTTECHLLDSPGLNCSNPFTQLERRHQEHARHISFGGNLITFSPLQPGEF
Sequence of UniProt Q10570 (Q10570 whole entry, looked up): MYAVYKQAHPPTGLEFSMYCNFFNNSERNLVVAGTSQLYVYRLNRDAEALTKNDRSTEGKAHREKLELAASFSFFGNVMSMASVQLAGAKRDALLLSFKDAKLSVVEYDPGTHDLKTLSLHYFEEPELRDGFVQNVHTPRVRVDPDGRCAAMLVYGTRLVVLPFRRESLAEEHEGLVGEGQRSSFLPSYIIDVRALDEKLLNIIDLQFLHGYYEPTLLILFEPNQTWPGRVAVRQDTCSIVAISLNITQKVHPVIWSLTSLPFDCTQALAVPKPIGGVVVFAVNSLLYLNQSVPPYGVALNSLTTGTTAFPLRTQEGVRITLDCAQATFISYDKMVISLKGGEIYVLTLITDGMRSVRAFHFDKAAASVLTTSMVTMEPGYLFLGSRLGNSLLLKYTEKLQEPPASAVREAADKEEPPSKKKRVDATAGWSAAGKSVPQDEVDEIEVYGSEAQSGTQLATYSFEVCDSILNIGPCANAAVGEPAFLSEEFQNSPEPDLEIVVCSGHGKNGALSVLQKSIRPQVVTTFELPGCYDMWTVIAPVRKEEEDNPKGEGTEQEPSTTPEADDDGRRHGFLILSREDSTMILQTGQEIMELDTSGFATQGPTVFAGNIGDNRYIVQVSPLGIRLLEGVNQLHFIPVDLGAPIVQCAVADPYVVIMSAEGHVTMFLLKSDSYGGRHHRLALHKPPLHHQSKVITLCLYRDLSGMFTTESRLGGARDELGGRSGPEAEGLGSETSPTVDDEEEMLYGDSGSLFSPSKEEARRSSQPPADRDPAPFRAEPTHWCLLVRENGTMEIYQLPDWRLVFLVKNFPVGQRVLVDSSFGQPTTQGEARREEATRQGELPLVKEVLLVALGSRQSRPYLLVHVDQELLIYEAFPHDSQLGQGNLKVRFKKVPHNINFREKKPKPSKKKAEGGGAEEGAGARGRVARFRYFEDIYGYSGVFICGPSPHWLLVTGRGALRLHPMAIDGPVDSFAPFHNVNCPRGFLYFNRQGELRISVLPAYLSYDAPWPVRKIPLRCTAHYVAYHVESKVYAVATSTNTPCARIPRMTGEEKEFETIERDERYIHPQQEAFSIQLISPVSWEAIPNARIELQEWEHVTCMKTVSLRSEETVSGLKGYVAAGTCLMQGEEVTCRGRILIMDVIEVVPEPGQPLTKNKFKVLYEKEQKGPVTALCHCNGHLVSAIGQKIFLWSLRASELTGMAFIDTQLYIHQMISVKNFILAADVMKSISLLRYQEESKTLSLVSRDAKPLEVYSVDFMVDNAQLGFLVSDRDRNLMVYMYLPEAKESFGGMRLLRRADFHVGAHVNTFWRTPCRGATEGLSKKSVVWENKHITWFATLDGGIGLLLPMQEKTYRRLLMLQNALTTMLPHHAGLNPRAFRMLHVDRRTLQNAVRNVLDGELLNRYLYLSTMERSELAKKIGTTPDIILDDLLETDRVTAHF
Sequence of UniProt P55060 (P55060 whole entry, looked up): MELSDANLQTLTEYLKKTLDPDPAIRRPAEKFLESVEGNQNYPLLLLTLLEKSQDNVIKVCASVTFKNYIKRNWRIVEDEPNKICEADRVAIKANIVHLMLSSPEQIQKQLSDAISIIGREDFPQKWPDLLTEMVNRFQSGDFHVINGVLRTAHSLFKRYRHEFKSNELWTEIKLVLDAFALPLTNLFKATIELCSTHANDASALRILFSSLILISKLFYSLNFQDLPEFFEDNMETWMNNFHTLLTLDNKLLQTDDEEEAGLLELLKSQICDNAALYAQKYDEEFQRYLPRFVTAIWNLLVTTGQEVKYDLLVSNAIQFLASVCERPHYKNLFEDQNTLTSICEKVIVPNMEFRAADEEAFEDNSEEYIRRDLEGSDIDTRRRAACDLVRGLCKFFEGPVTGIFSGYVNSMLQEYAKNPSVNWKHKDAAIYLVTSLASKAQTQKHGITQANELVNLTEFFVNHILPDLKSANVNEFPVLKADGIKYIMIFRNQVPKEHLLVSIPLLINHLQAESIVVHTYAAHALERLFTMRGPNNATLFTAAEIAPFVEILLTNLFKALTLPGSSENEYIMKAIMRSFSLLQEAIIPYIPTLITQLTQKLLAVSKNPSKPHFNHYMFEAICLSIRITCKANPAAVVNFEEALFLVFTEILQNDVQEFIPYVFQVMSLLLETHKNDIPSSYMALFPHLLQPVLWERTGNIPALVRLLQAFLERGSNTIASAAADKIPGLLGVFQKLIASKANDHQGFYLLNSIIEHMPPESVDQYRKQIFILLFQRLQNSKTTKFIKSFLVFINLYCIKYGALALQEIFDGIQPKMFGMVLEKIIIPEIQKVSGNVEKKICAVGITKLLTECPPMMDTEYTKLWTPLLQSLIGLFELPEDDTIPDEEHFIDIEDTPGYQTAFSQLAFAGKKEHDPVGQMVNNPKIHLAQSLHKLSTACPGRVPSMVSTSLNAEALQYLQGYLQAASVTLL
Sequence of UniProt O95865 (O95865 whole entry, looked up): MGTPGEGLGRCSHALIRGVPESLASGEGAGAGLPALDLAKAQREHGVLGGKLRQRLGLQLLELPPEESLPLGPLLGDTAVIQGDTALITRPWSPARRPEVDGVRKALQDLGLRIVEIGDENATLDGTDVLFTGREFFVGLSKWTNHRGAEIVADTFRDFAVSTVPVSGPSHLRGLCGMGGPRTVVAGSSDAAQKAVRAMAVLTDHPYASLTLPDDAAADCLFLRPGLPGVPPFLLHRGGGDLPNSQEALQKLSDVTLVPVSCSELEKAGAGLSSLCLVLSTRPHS
Sequence of UniProt P17844 (P17844 whole entry, looked up): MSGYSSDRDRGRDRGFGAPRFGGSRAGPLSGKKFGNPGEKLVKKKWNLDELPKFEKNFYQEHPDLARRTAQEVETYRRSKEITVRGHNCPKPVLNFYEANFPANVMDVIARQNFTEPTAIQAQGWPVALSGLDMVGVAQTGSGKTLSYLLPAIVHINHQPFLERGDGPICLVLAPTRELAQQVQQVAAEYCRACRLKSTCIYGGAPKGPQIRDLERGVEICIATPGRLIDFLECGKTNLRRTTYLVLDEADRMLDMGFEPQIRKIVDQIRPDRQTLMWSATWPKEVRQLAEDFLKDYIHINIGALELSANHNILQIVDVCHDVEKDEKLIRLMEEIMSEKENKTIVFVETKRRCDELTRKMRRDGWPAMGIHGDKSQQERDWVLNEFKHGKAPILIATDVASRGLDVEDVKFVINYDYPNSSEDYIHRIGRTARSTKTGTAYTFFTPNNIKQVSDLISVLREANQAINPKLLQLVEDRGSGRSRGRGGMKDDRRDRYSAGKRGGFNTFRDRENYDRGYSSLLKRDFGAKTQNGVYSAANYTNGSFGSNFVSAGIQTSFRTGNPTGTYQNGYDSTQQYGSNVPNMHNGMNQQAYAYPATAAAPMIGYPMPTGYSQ
Sequence of UniProt Q96GQ7 (Q96GQ7 whole entry, looked up): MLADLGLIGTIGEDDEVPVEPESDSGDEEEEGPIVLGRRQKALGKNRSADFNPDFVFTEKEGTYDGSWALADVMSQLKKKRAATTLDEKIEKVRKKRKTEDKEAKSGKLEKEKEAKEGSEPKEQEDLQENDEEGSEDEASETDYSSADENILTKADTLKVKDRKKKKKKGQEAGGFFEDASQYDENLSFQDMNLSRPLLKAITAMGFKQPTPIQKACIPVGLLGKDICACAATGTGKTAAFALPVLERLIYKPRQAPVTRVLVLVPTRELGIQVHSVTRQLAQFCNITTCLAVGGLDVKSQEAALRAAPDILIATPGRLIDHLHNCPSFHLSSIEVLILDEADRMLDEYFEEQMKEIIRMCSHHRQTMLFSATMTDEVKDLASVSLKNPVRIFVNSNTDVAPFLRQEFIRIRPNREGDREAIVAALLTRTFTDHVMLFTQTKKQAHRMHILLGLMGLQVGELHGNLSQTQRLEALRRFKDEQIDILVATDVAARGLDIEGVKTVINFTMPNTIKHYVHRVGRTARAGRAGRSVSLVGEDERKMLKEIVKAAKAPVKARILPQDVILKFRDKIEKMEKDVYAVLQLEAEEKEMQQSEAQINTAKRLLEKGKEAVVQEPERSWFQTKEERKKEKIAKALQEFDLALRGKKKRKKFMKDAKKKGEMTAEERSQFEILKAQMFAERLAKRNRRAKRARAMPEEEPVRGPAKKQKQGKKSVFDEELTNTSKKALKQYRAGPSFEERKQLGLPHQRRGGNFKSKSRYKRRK

As for “DDAH2_O95865_11_CSHALIR (UniProt O95865)”, the “probe-labelled cysteine peptide fold change” value is, setting by setting: (10 µM) 0.0326; (50 µM) 0.0102.
For “CSE1L_P55060_344_NLFEDQNTLTSICEK (UniProt P55060)”, in that order: -0.186 and -0.107.
“DHX9_Q08211_608+612_KDKDDDGGEDDDANCNLICGDEYGPETR (UniProt Q08211)”: the “probe-labelled cysteine peptide fold change” value was -0.761 (10 µM) and -0.243 (50 µM).
Take “CRYZ_Q08257_45_VHACGVNPVETYIR (UniProt Q08257)”: the “probe-labelled cysteine peptide fold change” value runs as follows: (10 µM) 0.0503; (50 µM) -0.01.
Take “DNMT1_P26358_353+356_CIQCGQYLDDPDLK (UniProt P26358)”: the “probe-labelled cysteine peptide fold change” value runs as follows: (10 µM) 0.138; (50 µM) -0.0723.
For “DLGAP5_Q15398_129_YRPDMPCFLLSNQNAVK (UniProt Q15398)” the same measures were -0.0877 and -1.31.
For “CNBP_P62633_150_CGETGHVAINCSK (UniProt P62633)”, in that order: -0.103 and 0.0483.
For “DKC1_O60832_74_TTHYTPLACGSNPLKR (UniProt O60832)”, the “probe-labelled cysteine peptide fold change” value (10 µM) is -0.0751 and the “probe-labelled cysteine peptide fold change” value (50 µM) is -0.244.
On to “DMXL2_Q8TDJ6_1897_VGCPVLALEVLSK (UniProt Q8TDJ6)”, for which the “probe-labelled cysteine peptide fold change” value (10 µM) is 0.0214 and the “probe-labelled cysteine peptide fold change” value (50 µM) is -0.0631.
In the case of “DDX27_Q96GQ7_259_DICACAATGTGK (UniProt Q96GQ7)”, the “probe-labelled cysteine peptide fold change” value (10 µM) is 0.0194 and the “probe-labelled cysteine peptide fold change” value (50 µM) is -0.0602.
On to “COMT_P21964_241_GSSCFECTHYQSFLEYR (UniProt P21964)”, for which the “probe-labelled cysteine peptide fold change” value is 0.0648 (10 µM) and -0.0597 (50 µM).
In the case of “DENND6A_Q8IWF6_130_VSLHCLLDQFDK (UniProt Q8IWF6)”, the “probe-labelled cysteine peptide fold change” value runs as follows: (10 µM) 0.295; (50 µM) 1.1.
On to “COLGALT1_Q8NBJ5_369_ALQAQEIECR (UniProt Q8NBJ5)”, for which the “probe-labelled cysteine peptide fold change” value (10 µM) turned out to be 0.0256 and the “probe-labelled cysteine peptide fold change” value (50 µM) was determined as 0.125.
For “CRYL1_Q9Y2S2_125_VILSSSTSCLMPSK (UniProt Q9Y2S2)”, in that order: -0.0791 and -0.537.
For “CUL9_Q8IWT3_76_AEHILMWLSAPEVYANCPGLLGER (UniProt Q8IWT3)” the same measures were 0.0237 and -0.0123.
Consider “CPSF1_Q10570_1102_IELQEWEHVTCMK (UniProt Q10570)”, for which the “probe-labelled cysteine peptide fold change” value is 0.0314 (10 µM) and -0.201 (50 µM).
On to “DENND3_A2RUS2_499_LTDTAGCR (UniProt A2RUS2)”, for which the “probe-labelled cysteine peptide fold change” value runs as follows: (10 µM) -0.198; (50 µM) -0.918.
As to “DDX5_P17844_200_STCIYGGAPK (UniProt P17844)”, the “probe-labelled cysteine peptide fold change” value was -0.0442 (10 µM) and -0.0153 (50 µM).
For CTSZ_Q9UBR2_164_DQECDK (UniProt Q9UBR2) the same measures were -0.0913 and -0.207.
